Source: PubChem BioAssay AID1508601 (ICCB-Longwood Screening Facility, Harvard Medical School, 2020)
“And” between values parts separate entries of the source, which are not always exact repeats. Identical values can stand only once. In all, about 5,700 compounds went through this assay and about 85 (1%) were called active. This is one part of a sample in which actives are shown more often than they occur. Rule as the data show it: active = p53-positive nuclei above about 36% (passing the limit was not always enough); inactive = the rest.

Tests used:
[1] = nuclear p53 accumulation, HPV+ cells – imaging, p53-positive nuclei imaging, 24 h, 48 h (AID 1508601); settings: 24/48 h
[2] = molecular target: Cellular tumor antigen p53 (Homo sapiens) (UniProt P04637); experiment: as above; settings: 24/48 h, stronger effect = higher value
Cellular tumor antigen p53 (Homo sapiens), sequence (P04637 whole entry, looked up): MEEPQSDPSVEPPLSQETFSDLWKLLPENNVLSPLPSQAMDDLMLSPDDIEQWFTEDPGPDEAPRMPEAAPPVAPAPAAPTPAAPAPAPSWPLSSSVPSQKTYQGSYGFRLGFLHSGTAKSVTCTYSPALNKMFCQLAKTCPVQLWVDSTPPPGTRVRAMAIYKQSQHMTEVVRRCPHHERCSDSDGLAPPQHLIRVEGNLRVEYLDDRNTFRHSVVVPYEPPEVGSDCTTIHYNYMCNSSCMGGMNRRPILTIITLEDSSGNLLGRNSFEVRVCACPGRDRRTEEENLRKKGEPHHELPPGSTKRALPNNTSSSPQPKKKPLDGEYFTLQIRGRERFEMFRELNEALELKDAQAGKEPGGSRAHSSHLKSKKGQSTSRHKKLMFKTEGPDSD

[3] = measured here: cell number at 24 h, Library stock concentration: 80 uM
[4] = measured here: cell number at 24 h, Library stock concentration: 400 uM
[5] = measured here: cell number at 24 h, Library stock concentration: 2 mM
[6] = measured here: cell number at 24 h, Library stock concentration: 10 mM
[7] = measured here: cell number at 48 h, Library stock concentration: 80 uM
[8] = measured here: cell number at 48 h, Library stock concentration: 400 uM
[9] = measured here: cell number at 48 h, Library stock concentration: 2 mM
[10] = measured here: cell number at 48 h, Library stock concentration: 10 mM
[11] = Library stock concentration: 80 uM
[12] = Library stock concentration: 400 uM
[13] = Library stock concentration: 2 mM
[14] = Library stock concentration: 10 mM
[15] = measured here: p53 positive nuclei at 24 h, Library stock concentration: 80 uM
[16] = measured here: p53 positive nuclei at 24 h, Library stock concentration: 400 uM
[17] = measured here: p53 positive nuclei at 24 h, Library stock concentration: 2 mM
[18] = measured here: p53 positive nuclei at 24 h, Library stock concentration: 10 mM
[19] = measured here: cell number at 24 h, Library stock concentration: 3.33 mM
[20] = measured here: cell number at 48 h, Library stock concentration: 3.33 mM
[21] = Library stock concentration: 3.33 mM
[22] = measured here: p53 positive nuclei at 24 h, Library stock concentration: 3.33 mM
[23] = measured here: cell number at 24 h, Library stock concentration: 46 uM
[24] = measured here: cell number at 24 h, Library stock concentration: 278 uM
[25] = measured here: cell number at 24 h, Library stock concentration: 1.67 mM
[26] = measured here: cell number at 48 h, Library stock concentration: 46 uM
[27] = measured here: cell number at 48 h, Library stock concentration: 278 uM
[28] = measured here: cell number at 48 h, Library stock concentration: 1.67 mM
[29] = Library stock concentration: 46 uM
[30] = Library stock concentration: 278 uM
[31] = Library stock concentration: 1.67 mM
[32] = measured here: p53 positive nuclei at 24 h, Library stock concentration: 46 uM
[33] = measured here: p53 positive nuclei at 24 h, Library stock concentration: 278 uM
[34] = measured here: p53 positive nuclei at 24 h, Library stock concentration: 1.67 mM

Molecule `CS(=O)(=O)c1ccc(C(CC2CCCC2)C(=O)Nc2nccs2)cc1` (configuration not stated) has a nuclei count, normalised [1, 3] of 117%, a nuclei count, normalised [1, 4] of 108% and a nuclei count, normalised [1, 5] of 110%. For the same molecule, the nuclei count, normalised [1, 6] was 109%, the nuclei count, normalised [1, 7] was 110% and the nuclei count, normalised [1, 8] was 104%. The nuclei count, normalised [1, 9] was 100%, the nuclei count, normalised [1, 10] was 106% and the p53-positive nuclei, normalised [2, 11] was 0.258% (inactive). For the same molecule, the p53-positive nuclei, normalised [2, 12] was 0.124% (inactive), the p53-positive nuclei, normalised [2, 13] was 0.01% (inactive) and the p53-positive nuclei, normalised [2, 14] was -0.00666% (inactive). The p53-positive nuclei, normalised [2, 15] was -0.031%, the p53-positive nuclei, normalised [2, 16] was -0.122% and the p53-positive nuclei, normalised [2, 17] was 0.0254%. For the same molecule, the p53-positive nuclei, normalised [2, 18] was -0.0737%.
For `O=C(NN=Cc1ccc(O)c(O)c1)c1cc2ccccc2cc1O`, the nuclei count, normalised [1, 19] was 108%, the nuclei count, normalised [1, 20] was 99.5% and the p53-positive nuclei, normalised [2, 21] was 0.0529% (inactive). It also gave a p53-positive nuclei, normalised [2, 22] of -0.25%.
Molecule `CCOC(=O)NC1CCC2C(C1)CC1C(=O)OC(C)C1C2C=Cc1ccc(-c2cccc(F)c2)cn1` (configuration not stated) has a nuclei count, normalised [1, 23] of 115%, a nuclei count, normalised [1, 24] of 108% and a nuclei count, normalised [1, 25] of 101%. It also gave a nuclei count, normalised [1, 6] of 105%, a nuclei count, normalised [1, 26] of 117% and a nuclei count, normalised [1, 27] of 109%. For the same molecule, the nuclei count, normalised [1, 28] was 107%, the nuclei count, normalised [1, 10] was 107% and the p53-positive nuclei, normalised [2, 29] was -0.0807% (inactive). The p53-positive nuclei, normalised [2, 30] was -0.17% (inactive), the p53-positive nuclei, normalised [2, 31] was 0.0724% (inactive) and the p53-positive nuclei, normalised [2, 14] was -0.166% (inactive). For the same molecule, the p53-positive nuclei, normalised [2, 32] was -0.0891%, the p53-positive nuclei, normalised [2, 33] was -0.151% and the p53-positive nuclei, normalised [2, 34] was -0.079%. For the same molecule, the p53-positive nuclei, normalised [2, 18] was 0.188%.
`Cc1ccc(NC(=O)c2ccc(CN3CCN(C)CC3)cc2)cc1Nc1nccc(-c2cccnc2)n1` showed a nuclei count, normalised [1, 3] of 114%, a nuclei count, normalised [1, 4] of 85.7% and a nuclei count, normalised [1, 5] of 91%. For the same molecule, the nuclei count, normalised [1, 19] was 99% and 103%, the nuclei count, normalised [1, 6] was 87.2% and the nuclei count, normalised [1, 7] was 112%. For the same molecule, the nuclei count, normalised [1, 8] was 84.9%, the nuclei count, normalised [1, 9] was 92.2% and the nuclei count, normalised [1, 20] was 99.2% and 104%. For the same molecule, the nuclei count, normalised [1, 10] was 87.9%, the p53-positive nuclei, normalised [2, 11] was 0.0518% (inactive) and the p53-positive nuclei, normalised [2, 12] was 0.00427% (inactive). The p53-positive nuclei, normalised [2, 13] was -0.0247% (inactive), the p53-positive nuclei, normalised [2, 21] was -0.686% (inactive) and -0.212% (inactive) and the p53-positive nuclei, normalised [2, 14] was -0.182% (inactive). The p53-positive nuclei, normalised [2, 15] was 0.0696%, the p53-positive nuclei, normalised [2, 16] was 0.334% and the p53-positive nuclei, normalised [2, 17] was 0.0437%. For the same molecule, the p53-positive nuclei, normalised [2, 22] was -0.375% and -0.356% and the p53-positive nuclei, normalised [2, 18] was -0.0433%.
For `Nc1ccccc1NC(=O)c1ccc(CNC(=O)OCc2cccnc2)cc1`, the nuclei count, normalised [1, 23] was 96%, the nuclei count, normalised [1, 3] was 114% and the nuclei count, normalised [1, 24] was 104%. For the same molecule, the nuclei count, normalised [1, 4] was 118%, the nuclei count, normalised [1, 25] was 107% and the nuclei count, normalised [1, 5] was 124%. The nuclei count, normalised [1, 19] was 104%, the nuclei count, normalised [1, 6] was 90.8% and 96% and the nuclei count, normalised ([1]; measured here: cell number at 24 h, concentration not given here) was 107%. The nuclei count, normalised [1, 26] was 96.3%, the nuclei count, normalised [1, 7] was 103% and the nuclei count, normalised [1, 27] was 103%. For the same molecule, the nuclei count, normalised [1, 8] was 100%, the nuclei count, normalised [1, 28] was 95.3% and the nuclei count, normalised [1, 9] was 101%. The nuclei count, normalised [1, 20] was 88.9%, the nuclei count, normalised [1, 10] was 58% and 57.5% and the nuclei count, normalised ([1]; measured here: cell number at 48 h, concentration not given here) was 103%. For the same molecule, the p53-positive nuclei, normalised [2, 29] was -0.0533% (inactive), the p53-positive nuclei, normalised [2, 11] was -0.489% (inactive) and the p53-positive nuclei, normalised [2, 30] was -0.145% (inactive). The p53-positive nuclei, normalised [2, 12] was -0.1% (inactive), the p53-positive nuclei, normalised [2, 31] was 3.54% (inactive) and the p53-positive nuclei, normalised [2, 13] was 0.00969% (inactive). The p53-positive nuclei, normalised [2, 21] was 0.482% (inactive), the p53-positive nuclei, normalised [2, 14] was 17.1% (inactive) and 14.2% (inactive) and the p53-positive nuclei, normalised ([2]; concentration not given here) was 0.78% (inactive). It also gave a p53-positive nuclei, normalised [2, 32] of 0.084%, a p53-positive nuclei, normalised [2, 15] of -0.0702% and a p53-positive nuclei, normalised [2, 33] of -0.207%. The p53-positive nuclei, normalised [2, 16] was 0.0634%, the p53-positive nuclei, normalised [2, 34] was 5.23% and the p53-positive nuclei, normalised [2, 17] was 0.00201%. For the same molecule, the p53-positive nuclei, normalised [2, 22] was 0.899%, the p53-positive nuclei, normalised [2, 18] was 34.2% and 14.9% and the p53-positive nuclei, normalised ([2]; measured here: p53 positive nuclei at 24 h, concentration not given here) was 0.224%.
`Nc1ccccc1NC(=O)c1ccc(CNc2nccc(-c3cccnc3)n2)cc1` gave a nuclei count, normalised [1, 3] of 128%, a nuclei count, normalised [1, 4] of 124% and a nuclei count, normalised [1, 5] of 125%. For the same molecule, the nuclei count, normalised [1, 19] was 42.1%, the nuclei count, normalised [1, 6] was 49.9% and the nuclei count, normalised [1, 7] was 109%. It also gave a nuclei count, normalised [1, 8] of 107%, a nuclei count, normalised [1, 9] of 98.1% and a nuclei count, normalised [1, 20] of 30.1%. The nuclei count, normalised [1, 10] was 29.3%, the p53-positive nuclei, normalised [2, 11] was 8% (inactive) and the p53-positive nuclei, normalised [2, 12] was 0.396% (inactive). For the same molecule, the p53-positive nuclei, normalised [2, 13] was 1.82% (inactive), the p53-positive nuclei, normalised [2, 21] was 23.5% (inactive) and the p53-positive nuclei, normalised [2, 14] was 83.5% (active). The p53-positive nuclei, normalised [2, 15] was 4.97%, the p53-positive nuclei, normalised [2, 16] was 0.046% and the p53-positive nuclei, normalised [2, 17] was 0.551%. The p53-positive nuclei, normalised [2, 22] was 10.3% and the p53-positive nuclei, normalised [2, 18] was 87.6%.
